The values below come from PubChem BioAssay (NCI).

The panel holds about 79,000 compounds, 15% with a hit somewhere; the sample as a whole holds those more often. Values without a mark were called inactive. Activity calls are given as the source filed them. Rule as the data show it: active = growth inhibition above about 70%; inactive = the rest.

Assay [1] is described as follows: NCI Yeast Anticancer Drug Screen. Data for the rad50 strain (AID 155).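 Also: 0% = growth of vehicle-only cultures of the same strain.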 The following applies: S. cerevisiae rad50 strain growth inhibition; at 50.0 µM; active compounds read high. In a few lines:
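Growth of the mutant yeast was measured after compound exposure and referenced to vehicle-treated cultures.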

A short description of assay [2]: NCI Yeast Anticancer Drug Screen. Data for the mec2-1 strain (AID 157). As to conditions: S. cerevisiae mec2-1 strain, at 50.0 µM, active compounds read high. An outline of the steps:
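Readout is yeast growth inhibition, normalised to vehicle-treated controls, in the mec2-1 strain exposed to compound.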

A short description of assay [3]: NCI Yeast Anticancer Drug Screen. Data for the sgs1 mgt1 strain (AID 161).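 Also: 0% = growth of cultures given vehicle only.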 The following applies: S. cerevisiae sgs1 mgt1 strain, at 50.0 µM, active compounds read high. An outline of the steps: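 Growth of a repair-deficient yeast mutant was monitored after compound treatment and expressed as inhibition relative to vehicle-treated cultures.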
Assay [4] can be described thus: NCI Yeast Anticancer Drug Screen. Data for the cln2 rad14 strain (AID 165).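 Also: 0% = growth equal to vehicle treated cultures.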 The following applies: S. cerevisiae cln2 rad14 strain, at 50.0 µM, active compounds read high. An outline of the steps: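 Relative to vehicle controls, growth inhibition of compound-treated cln2 rad14 yeast was recorded.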
The nature of assay [5]: NCI Yeast Anticancer Drug Screen. Data for the bub3 strain (AID 167). As to conditions: S. cerevisiae bub3 mutant strain, at 50.0 µM, active compounds read high. In a few lines: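 Whole-cell yeast assay. The mutant strain was incubated with compounds, and growth inhibition was determined by comparison with vehicle-treated cells.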
Assay [6] can be described thus: NCI Yeast Anticancer Drug Screen. Data for the mlh1 rad18 strain (AID 175). The following applies: S. cerevisiae mlh1 rad18 strain growth inhibition; at 50.0 µM; active compounds read high. An outline of the steps: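 Test agents were incubated with a yeast strain of defined genotype (DNA damage repair defect). Inhibition of growth was derived by comparison with vehicle-exposed cultures.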

With `CC1(C)OCC(C(O)C2OC(C)(C)OC2/C=N\O)O1` (stereo not given), the growth inhibition in assay [1] is -3.9%; in assay [2], -18%; in assay [3], -0.2%; in assay [4] it was -0.5%; in assay [5] it was -1.45%; in assay [6], -17%.

On to `NC(N)=N/N=C1/C(=O)N(C2CCCCCC2)C(=O)C1C(=O)NC1CCCCCC1` (stereo not given), for which the growth inhibition was 35.8% in assay [1]; 5.3% in assay [2]; 14.9% in assay [3]; 23.9% in assay [4]; 6.4% in assay [5]; 28.1% in assay [6].

`COP(=O)(OC)C1c2cc(Cl)ccc2-c2c(Cl)cc(Cl)cc21` (stereo not given): the growth inhibition was 88.8% (active) in assay [1]; 67.9% in assay [2]; 83.7% (active) in assay [3]; 49.5% in assay [4]; 32.6% in assay [5]; 68.8% in assay [6].

Consider `O=C1NC(=O)C2CCC12` (stereo not given), for which the growth inhibition in assay [1] was 1.95%; in assay [2] it was -4.2%; in assay [3] it was 1.45%; in assay [4] it was -20.7%; in assay [5] it was 8.95%; in assay [6] it was 18.2%.

`CC(/C=C/c1ccccc1)=N\NC(=O)c1ccccc1`: the growth inhibition in assay [1] is 44.8%; in assay [2], 5.3%; in assay [3], -5.4%; in assay [4] it was 4.3%; in assay [5], -15.1%; in assay [6], -47.1%.

For the compound `CC(=O)OCC#Cc1ccccc1`, the growth inhibition in assay [1] was -10.9%; in assay [2], -14.1%; in assay [3] it was -0.2%; in assay [4], -17.6%; in assay [5], 19.4%; in assay [6] it was -1.2%.

Regarding `Cc1cc(C)cc(N)c1`, the growth inhibition in assay [1] is 1.7%; in assay [2] it was -29.9%; in assay [3], -5.1%; in assay [4] it was -8.85%; in assay [5], -5.25%; in assay [6], -10%.

In the case of `NC(=O)N/N=C1\CCCC(OC(=O)c2ccccc2)CC1` (stereo not given), the growth inhibition in assay [1] was 2.85%; in assay [2], -27.7%; in assay [3] it was -16.8%; in assay [4], -20.1%; in assay [5] it was -1.5%; in assay [6] it was -20.8%.

On to `CC(Oc1cc(Cl)c(Cl)cc1Cl)C(=O)NC(Cc1ccccc1)C(=O)O` (stereo not given), for which the growth inhibition was 8.5% in assay [1]; 9.45% in assay [2]; 13.5% in assay [3]; 25.6% in assay [4]; -0.45% in assay [5]; 5.8% in assay [6].

As for `CC(C)CCCC(C)C1CCC2C3CC=C4CC(P(=O)(c5ccccc5)c5ccccc5)CCC4(C)C3CCC12C` (stereo not given), the growth inhibition in assay [1] was 10.3%; in assay [2], -9.9%; in assay [3], -6.05%; in assay [4], -10.5%; in assay [5], 5.75%; in assay [6], -12.1%.

With `CC1(C)/C(=N\NC(N)=O)C2CCC1C2` (stereo not given), the growth inhibition in assay [1] is -19.9%; in assay [2], -25.6%; in assay [3] it was 2.65%; in assay [4] it was -4.05%; in assay [5] it was -11.6%; in assay [6] it was -16.9%.

As for `COc1ccc(C2=C(OC(C)=O)c3cccn3-c3ccccc3S2)cc1`, the growth inhibition was -34.5% in assay [1]; -49.9% in assay [2]; -28.8% in assay [3]; -45.9% in assay [4]; -45.8% in assay [5]; 2.15% in assay [6].

With `CCOC(=O)NN1C(=O)C(=P(c2ccccc2)(c2ccccc2)c2ccccc2)C(C(=O)OC)=C1C`, the growth inhibition is -4.05% in assay [1]; 4.45% in assay [2]; -6.75% in assay [3]; 11.8% in assay [4]; -6.65% in assay [5]; -4.85% in assay [6].

`CC(CN1c2ccccc2Sc2ccccc21)N(C)CCO` (stereo not given): the growth inhibition was 3% in assay [1]; -24.7% in assay [2]; -4.05% in assay [3]; -1.6% in assay [4]; -4.3% in assay [5]; -0.9% in assay [6].

Consider `CCCCCCCCCCCCSC1=CC(=O)C(SCCCCCCCCCCCC)=CC1=O`, for which the growth inhibition in assay [1] was -15.8%; in assay [2], -6.55%; in assay [3] it was -5.6%; in assay [4] it was -13.2%; in assay [5], -4.5%; in assay [6], -34.1%.

For `O=S(=O)(O)CCS(=O)(=O)O`, the growth inhibition in assay [1] was -15.8%; in assay [2] it was -19.3%; in assay [3], -3.85%; in assay [4], -51.3%; in assay [5], 1.45%; in assay [6], -45.9%.

As for `O=C1COC(C(O)(c2ccccc2)c2ccccc2)C(=O)N1` (stereo not given), the growth inhibition in assay [1] is -5.35%; in assay [2], -18.9%; in assay [3], -1.3%; in assay [4] it was -65%; in assay [5] it was -21.4%; in assay [6], 6.25%.

On to `O=[N+]([O-])c1cccc(-c2csc(N=Nc3c(O)[nH]c4ccccc34)n2)c1`, for which the growth inhibition was -29.6% in assay [1]; -8.9% in assay [2]; -0.3% in assay [3]; -12.9% in assay [4]; 14.2% in assay [5]; 13.3% in assay [6].

Turning to `O=C(Nc1ccccc1)Oc1ccccc1C1CCCCC1`, the growth inhibition in assay [1] was 26.8%; in assay [2], 2.4%; in assay [3] it was 6%; in assay [4], 16.8%; in assay [5], -18.9%; in assay [6], -20%.

Regarding `CCCOc1cc2c(cc1C(C)c1ccc(OC)cc1)OCO2` (stereo not given), the growth inhibition was 9.8% in assay [1]; -4.35% in assay [2]; 15.8% in assay [3]; -1.9% in assay [4]; -14.4% in assay [5]; -53% in assay [6].
